Measured values as given in ChEMBL document CHEMBL4513141, “CO-ADD screening of NIH (USA) - Clinical Collection” (2021).
Measured potencies and affinities stand elsewhere.

What follows are molecules tested on Klebsiella pneumoniae. Conditions: Concentration 20 uM; ASSAY_TEST Inhibition of Bacterial Growth; detection method Absorption (OD600); MEDIA CAMHB; plate type 384well; NBS; CORNING #3640; time 18 hr.
Molecule `CN1C(=O)COc2c(C(=O)NC3CN4CCC3CC4)cc(Cl)cc21.Cl` (configuration not stated) has an Inhibition of 10.75%. `COc1cc(CNC(=O)CCCC/C=C\C(C)C)ccc1O` [ZUCAPSAICIN] gave an Inhibition of 12.92%. `NCCc1ccccn1` was tested, and the Inhibition was 3.21%. Work on `Cc1c(OCC(F)(F)F)ccnc1C[S+]([O-])c1nc2ccccc2[nH]1` (configuration not stated) [LANSOPRAZOLE] yielded an Inhibition of 7.47%. `C[C@]12CC[C@H]3[C@@H](CCC4=CC(=O)CC[C@@H]43)[C@@H]1CC[C@@H]2O` [NANDROLONE] was tested, and the Inhibition was 5.92%. For `CN1CC[C@@]23CCCC[C@@H]2[C@@H]1Cc1ccc(O)cc13.O=C(O)C(O)C(O)C(=O)O`, the Inhibition was 17.43%. With `CN1C(=O)CN=C(c2ccccc2)c2cc(Cl)ccc21` [DIAZEPAM] the Inhibition was 10.3%. `C#C[C@]1(O)CC[C@H]2[C@@H]3CCC4=CC(=O)CC[C@@H]4[C@H]3CC[C@@]21C` [NORETHINDRONE] was tested, and the Inhibition was 6.67%. `COc1cc2c(cc1OC)[C@@]13CCN4CC5=CCO[C@H]6CC(=O)N2[C@H]1[C@H]6[C@H]5C[C@H]43` [BRUCINE] gave an Inhibition of 6.18%. For `O=C1CN=C(c2ccccc2)c2cc([N+](=O)[O-])ccc2N1` [NITRAZEPAM], the Inhibition was 13.18%. `Cl.O.Oc1ccc2c3c1O[C@H]1c4[nH]c5ccccc5c4C[C@@]4(O)C(C2)N(CC2CC2)CC[C@]314` showed an Inhibition of -0.12%. Molecule `O.O=P1(N(CCCl)CCCl)NCCCO1` (configuration not stated) [CYCLOPHOSPHAMIDE] has an Inhibition of 7.22%.
